# According to ChEMBL document CHEMBL4888484, “Replenishing the malaria drug discovery pipeline: Screening and hit evaluation of the MMV Hit Generation Library 1 (HGL1) against asexual blood stage Plasmodium falciparum ,using a nano luciferase reporter read-out” (2022):
# The whole screen tested about 4,800 compounds, of which about 410 (8.5%) showed an effect of 50% or more. The sample holds strong results, similar compounds and a random draw of the others, so the mix is not that of the screen.
# Tested on: Plasmodium falciparum
# Test: Confirmatory screen in NF54 pLDH assay, in single point, at 2uM, 72h
# Type: functional, Erythrocyte
# Conditions: timepoint 72 hour
row,SMILES,% Inhibition [%]
1,O=C(C[C@H]1CCN(C(=O)Nc2ccc3c(c2)OCCO3)C1)NCc1ccncc1,7
2,COc1ccc(-n2ncc3c(N)c4c(nc32)CCCC4=O)cc1,11
3,Nc1n[nH]c2c(Cl)c3nnc(-c4ccccc4)n3c(Cl)c12,13
4,CN(C(=O)CN(CCO)c1ccc(Br)cc1)C1CC1,2
5,CCc1nc2cc(N3CCC(C(=O)Nc4ccc5c(c4)OCO5)CC3)cnc2nc1CC,8
6,CCCN(CC(=O)O)S(=O)(=O)c1cccc(C)c1Br,-23
7,O=C1C2CC2C(=O)N1Cc1ccccc1 (configuration not stated),10
8,CCNc1nc(C)cc(Nc2ccc(NC(=O)c3cc(C)ccc3C)cc2)n1,99
9,COc1ccccc1C1c2[nH]c3ccccc3c2C[C@H]2C(=O)N(CC(O)c3ccccc3)CC(=O)N12 (some centres not stated),12
10,O=C(Cn1c(Cc2ccc(Cl)cc2)nc2ccccc21)Nc1ccccc1,9
11,Cc1cc(NS(=O)(=O)c2cccs2)n(-c2ccncc2)n1,9
12,Cn1cc(-c2csc(NC(=O)c3ccc4[nH]cnc4c3)n2)cn1,7
13,Cc1ccc(Nc2ccc(N3CCNCC3)nn2)nc1,58
14,Cc1cc(-c2nc(C3(c4ccncc4)CCC3)no2)ccn1,4
15,Cc1ccc(NC(=O)Cn2c(=O)n(Cc3ccco3)c(=O)c3ccccc32)c(C)c1,-13
16,Cc1noc(CCNC(=O)N2CCCCC[C@H]2c2ccc(C)o2)n1,-1
17,Cc1nc2ccccc2cc1OCc1ccc(F)cc1,12
18,CC1CC(NC(=O)NC2CS(=O)(=O)c3ccccc32)C(=O)N1c1ccccc1 (configuration not stated),-1
19,COc1ccc(OC)c(-c2csc(N3C(=O)CC4CS(=O)(=O)CC43)n2)c1 (configuration not stated),10
20,c1cc2c(cc1[C@H]1NCCCCCCO1)OCO2,-5
21,N#Cc1nccnc1NCCCCN1C(=O)c2ccccc2C1=O,-14

row,SMILES,% Inhibition [%]
1,Cc1nn(C)c(Cl)c1CNCc1ccc(N2CCCCC2)nc1,-13
2,CC[n+]1c(/C=C/N(C)c2ccccc2)oc2ccc(-c3ccccc3)cc21,91
3,Cc1cc(C)cc(-c2cc3nc(C)cc(N4CCC(C(=O)NCc5cccc(F)c5)CC4)n3n2)c1,67
4,CN(Cc1nnc2n1CCC2)C(=O)Cc1cccs1,9
5,CCN1C(=O)CCN(C(=O)c2ccnn2C)CC12CCOCC2,3
6,Cn1nccc1/C=C1\CC2C3CCc4cc(O)ccc4C3CCC2(C)C1O (configuration not stated),47
7,Clc1cccc(N2CCN(Cc3ccc(OC4CCNCC4)cc3)CC2)c1,14
8,CN1CCN(C(=O)CNC(=O)c2cccc(Cl)c2)CC1,8
9,Nc1ncncc1C(=O)NCCc1c[nH]c2ccc(F)cc12,6
10,Cc1ccc(CC[C@H]2Nc3ccccc3C(c3ccccc3)(c3ccccc3)O2)o1,66
11,CC1([C@@](O)(C#CC[N+]2(C)CCCCC2)c2ccccc2)CCCC1,43
12,COc1ccccc1-n1c(=O)n(C2CCCC2)c(=O)c2c1ncn2Cc1ccccc1Cl,34
13,CN1CCCN(c2ccc(NC(=O)c3nn(-c4ccccc4)c(=O)c4ccccc34)cc2F)CC1,68
14,O=C(Nc1cccc2cccnc12)c1ccccn1,87
15,Clc1ccc(Cn2cc(CNCCCn3ccnc3)c3ccccc32)c(Cl)c1,100
16,O=c1cc(-c2ccccc2)n(S(=O)(=O)c2ccccc2)o1,-7
17,Cc1nn(C)c(NC(=O)c2ccc(C(C)(C)C)cc2)c1C1=CCCCC1,-5
18,Cc1nc2cccnc2n1-c1cc(C(=O)NCC[C@H](C)N2CCCC2)ccc1Cl,8
19,CCCC1CCC(c2ccc(-c3noc(-c4ccc(O)c(F)c4)n3)cc2)CC1 (configuration not stated),4
20,CC1(C)CC(=O)C2(Cc3ccccc3N3CCN(Cc4ccccc4)C[C@H]32)C(=O)C1,12
21,Cc1cc(S(=O)(=O)NC[C@H]2CCCCN2)sc1C,-6

row,SMILES,% Inhibition [%]
1,Nc1c(-c2nc3ccccc3[nH]2)c2nc3ccccc3nc2n1Cc1ccccc1F,62
2,COc1cccc2c(=O)c3c([nH]c12)CCN(CC(=O)NCc1ccccc1Cl)C3,37
3,O=c1[nH]c2nc(N3CCCCC3)ncc2c(=O)n1Cc1ccco1,-14
4,O=C(c1ccccc1)n1c(=O)n(C(=O)c2ccccc2)c2ccccc21,7
5,Cc1nnc(-c2ccccc2NC(=O)CCC2CCC(C)O2)o1 (configuration not stated),-16
6,Cc1nc2nnnn2c(C)c1C/C=C/c1ccccc1,8
7,CCCCCn1c(NCc2cc(Cl)ccc2O)nc2ccccc21,21
8,O=C(c1ccc2c(c1)OCO2)N1CCn2c1nc1ccccc12,3
9,COc1ccc(-c2nccn3cc(C(=O)NCCN(C)C4CCCCC4)nc23)cc1,5
10,CN(Cc1ccsc1)C(=O)c1cc2ccccc2[nH]1,17
11,COc1cccc(CNC(C)(C)C)c1OCC(=O)NC(C)(C)C,-4
12,O=C(Nc1cccc(C(F)(F)F)c1)C(Oc1ccccc1)Oc1ccccc1,-19
13,CO/N=C(\Nc1cc(C)ccc1C)c1nonc1N,16
14,C[C@H]1CS(=O)(=O)N(c2ccc(C(=O)Nc3ccccc3Oc3ccccc3)c(Cl)c2)C1=O,-3
15,COc1ccccc1C(=O)N(Cc1cccs1)c1ccc(C)c(Cl)c1,1
16,Cc1cc(N(CCO)C2CC2)nc(C2CC2)n1,-18
17,O=C(c1cc2ccccc2[nH]1)N1CCc2sc(Cl)cc2C1,5
18,O=C(c1cn[nH]c1-c1ccccc1)N1CCCCCC1,1
19,COc1ccc2c(c1)CCN2S(=O)(=O)c1ccc2c(c1)OCCO2,-4
20,Cc1noc(C)c1CNc1cc(S(=O)(=O)N2CCCCC2)ccc1Oc1ccccc1,14
